Where “and” joins values, the source holds several entries; their conditions need not be identical. Identical values can stand only once. Inconclusive results are not listed. Calls of active or inactive are those of the source. Unless noted, calls follow the shape of the dose curve; as a rule, active = well fitted curve in the direction sought with a large enough effect in the repeat runs; inconclusive = weak or mixed curves; inactive = no such curve, though single readings can be large; an effect the other way counts as inactive or inconclusive.
How the values were obtained:
[1] = qHTS assay to identify small molecule antagonists of the glucocorticoid receptor (GR) signaling pathway - cell viability counter screen (AID 720693); also: nearly all actives have a fitted effect of over 55% in size; also: potency is read from the fitted curve at half-maximal effect
[2] = qHTS assay for identifying genotoxic compounds that show differential cytotoxicity against isogenic chicken DT40 cell lines with known DNA damage response pathways - wild type cell line (AID 743012); also: nearly all actives have a fitted effect of over 60% in size; also: potency is read from the fitted curve at half-maximal effect
In short: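 Quantitative HTS on parental DT40 cells: 40 h compound treatment at 37 C/5% CO2, with viability then determined by CellTiter-Glo luminescence. Values serve as the DNA repair-proficient reference for differential cytotoxicity.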

[3] = qHTS assay for identifying genotoxic compounds that show differential cytotoxicity against isogenic chicken DT40 cell lines with known DNA damage response pathways - Rev3 mutant cell line (AID 743014); also: nearly all actives have a fitted effect of over 55% in size; also: potency is read from the fitted curve at half-maximal effect
[4] = qHTS assay for identifying genotoxic compounds that show differential cytotoxicity against isogenic chicken DT40 cell lines with known DNA damage response pathways - Rad54/Ku70 mutant cell line (AID 743015); also: nearly all actives have a fitted effect of over 60% in size; also: potency is read from the fitted curve at half-maximal effect
[5] = qHTS assay to identify small molecule antagonists of the androgen receptor (AR) signaling pathway - cell viability counter screen (AID 743033; also: nearly all actives have a fitted effect of over 45% in size; also: potency is read from the fitted curve at half-maximal effect)
[6] = biological target: Androgen receptor (Homo sapiens) (UniProt P10275); assay: qHTS assay to identify small molecule agonists of the androgen receptor (AR) signaling pathway (AID 743036; active = well fitted activation curve with a large enough effect in the signal ratio in the repeat runs, with a control signal flat, not every such curve was filed as active; the % refers to the signal ratio)
In short: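 Activation was read as beta-lactamase FRET signal from LiveBLAzer B/G substrate, added for 2 h at room temperature. Before that, GeneBLAzer AR-UAS-bla GripTite (HEK293) cells had 16 h compound exposure at 37C.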

[7] = biological target: Androgen receptor (Homo sapiens) (UniProt P10275); assay: qHTS assay to identify small molecule agonists of the androgen receptor (AR) signaling pathway using the MDA cell line (AID 743040; also: nearly all actives have a fitted effect of over 20% in size; also: potency is read from the fitted curve at half-maximal effect)
In short: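 Cells plated, 5 h at 37C/0% CO2; compound or DMSO pinned; 16 h at 37C; ONE-Glo added; luminescence measured after 30 min at room temperature. Reporter line: MDA-kb2 with MMTV-luciferase responsive to AR and GR.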

[8] = biological target: Androgen receptor (Homo sapiens) (UniProt P10275); assay: qHTS assay to identify small molecule antagonists of the androgen receptor (AR) signaling pathway (AID 743035; active = well fitted inhibition curve with a large enough effect in the signal ratio in the repeat runs, not every such curve was filed as active; the % refers to the signal ratio; also: potency is read from the fitted curve at half-maximal effect)
In short: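 Cell line: GeneBLAzer AR-UAS-bla GripTite (HEK293). Stimulus: R1881 added after compound. Exposure: 16 h, 37C, 5% CO2. Readout: LiveBLAzer B/G FRET fluorescence after 2 h at room temperature.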

[9] = qHTS assay to identify small molecule antagonists of the androgen receptor (AR) signaling pathway using the MDA cell line - cell viability counter screen (AID 743041; also: nearly all actives have a fitted effect of over 45% in size)
In short: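 Cells were plated at 3,000 per well and left 5 h. Compounds in DMSO were then pinned in, followed by R1881. After 16 h at 37C, CellTiter-Fluor fluorescence gave viability.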

[10] = biological target: Androgen receptor (Homo sapiens) (UniProt P10275); assay: qHTS assay to identify small molecule antagonists of the androgen receptor (AR) signaling pathway using the MDA cell line (AID 743042; also: nearly all actives have a fitted effect of over 55% in size; also: potency is read from the fitted curve at half-maximal effect)
In short: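 Antagonist mode: compounds plus R1881 agonist added to MDA-kb2 AR-luc cells, incubated 16 h at 37C. Luciferase reporter luminescence quantified, with multiplexed CellTiter-Fluor readout for cell viability.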

Measured: Potency

Chain of Androgen receptor (Homo sapiens) (P10275 whole entry, looked up): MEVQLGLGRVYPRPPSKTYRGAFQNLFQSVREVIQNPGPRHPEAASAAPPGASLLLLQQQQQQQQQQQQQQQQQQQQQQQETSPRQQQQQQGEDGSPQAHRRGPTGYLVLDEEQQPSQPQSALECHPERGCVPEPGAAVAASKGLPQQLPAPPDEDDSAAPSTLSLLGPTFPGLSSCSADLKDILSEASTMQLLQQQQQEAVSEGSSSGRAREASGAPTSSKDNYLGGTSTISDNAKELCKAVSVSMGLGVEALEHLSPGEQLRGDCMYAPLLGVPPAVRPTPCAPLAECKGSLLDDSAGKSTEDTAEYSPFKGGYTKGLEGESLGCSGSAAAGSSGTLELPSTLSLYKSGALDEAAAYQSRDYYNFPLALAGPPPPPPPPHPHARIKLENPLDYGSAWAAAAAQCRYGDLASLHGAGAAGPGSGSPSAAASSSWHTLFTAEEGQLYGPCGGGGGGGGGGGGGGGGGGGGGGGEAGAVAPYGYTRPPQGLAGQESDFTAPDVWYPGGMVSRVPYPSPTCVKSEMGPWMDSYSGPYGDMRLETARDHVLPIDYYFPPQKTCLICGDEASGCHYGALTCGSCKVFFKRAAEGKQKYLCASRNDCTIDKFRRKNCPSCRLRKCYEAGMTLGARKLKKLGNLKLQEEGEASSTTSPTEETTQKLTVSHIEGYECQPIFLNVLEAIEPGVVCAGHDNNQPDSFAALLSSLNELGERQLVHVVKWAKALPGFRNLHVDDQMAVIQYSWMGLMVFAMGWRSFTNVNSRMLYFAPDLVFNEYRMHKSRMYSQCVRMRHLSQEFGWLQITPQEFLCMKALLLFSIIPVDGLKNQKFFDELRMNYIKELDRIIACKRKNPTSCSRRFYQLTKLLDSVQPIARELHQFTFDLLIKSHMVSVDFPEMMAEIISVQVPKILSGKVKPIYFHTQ

c1ccc(OCc2ccc(CCCN3CCOCC3)cc2)cc1
active: [2] 0.531 µM | [3] 0.168 µM | [4] 0.596 µM
inactive: [1] | [5] | [6] | [7]

O=C(Cl)c1ccc([N+](=O)[O-])cc1
not listed: [6] | [7]
inactive: all other assays above

Oc1ccc(Cc2ccccc2)cc1
inactive: [1] | [2]

O=C(O)Cc1sc(-c2ccccc2)nc1-c1ccc(Cl)cc1
not listed: [6]
inactive: all other assays above

CCCCCCOC(=O)CCC
inactive: [1] | [2] | [3] | [4] | [5]

CN1CCN(C2=Nc3cc(Cl)ccc3Nc3ccccc32)CC1
inactive: [1] | [5]
active: [2] 21.1 µM | [3] 26.6 µM | [4] 26.6 µM

CCCCCCCCC(CO)CCCCCC (stereo not given)
inactive: [1] | [2] | [3] | [4] | [5]

CCCCCCCCCCCCCCCC(=O)OC/C=C(C)/C=C/C=C(C)/C=C/C1=C(C)CCCC1(C)C
inactive: [1] | [2] | [3] | [4] | [5]

COc1ccccc1OC(=O)Oc1ccccc1OC
not listed: [8] | [9]
inactive: all other assays above

Cc1ccc(C(=O)C(C)CN2CCCCC2)cc1 (stereo not given)
active: [2] 23.7 µM and 26.6 µM | [3] 29.8 µM | [4] 26.6 µM
inactive: [1] | [5]

N[C@H]1C(O)O[C@H](CO)[C@H](O)[C@@H]1O (stereo not given in full)
not listed: [9]
inactive: all other assays above

NC(N)=NN=C(/C=C/c1ccc([N+](=O)[O-])o1)/C=C/c1ccc([N+](=O)[O-])o1
active: [1] 5.35 µM | [2] 1.5 µM | [3] 0.75 µM | [4] 1.88 µM | [5] 9.52 µM | [8] 5.35 µM | [10] 5.96 µM
inactive: [7]

Cc1cccc(Oc2ccccc2)c1
inactive: [1] | [2] | [3] | [4] | [5]

C=C(C)C(=O)OC(C)C
not listed: [9]
inactive: all other assays above

C1=Cc2ccccc2C1
inactive: [1] | [2] | [3] | [4] | [5]

Nc1ccc(C(=O)Nc2ccccc2N)cc1
active: [2] 1.5 µM | [3] 0.422 µM | [4] 1.88 µM | [7] 10.6 µM
inactive: [1] | [5] | [9]

CCCCCC/C=C/C=O
inactive: [1] | [2] | [3] | [4] | [5] | [8]

Cl/C(=C\n1cncn1)c1ccc(Cl)cc1Cl
inactive: [1] | [2] | [3] | [4] | [5]

CC(=O)[C@@]1(O)CC[C@H]2[C@@H]3C[C@H](C)C4=CC(=O)CC[C@]4(C)[C@H]3CC[C@@]21C
inactive: [1] | [5]
active: [2] 16.8 µM | [3] 11.9 µM | [4] 21.1 µM

C1CCC2OC2C1 (stereo not given)
inactive: all assays above

COCCOCCOCCOCCOC
not listed: [6]
inactive: all other assays above

CC(=O)SCc1ccco1
inactive: all assays above

O=C(NS(=O)(=O)/C=C/c1cccs1)c1ccc(F)cc1Br
not listed: [8]
inactive: all other assays above

NC(=S)N/N=C/c1cccnc1
inactive: all assays above

CCCCCCCC/C=C\CCCCCCCC(N)=O
inactive: all assays above

O=C(O)C(c1ccc(Cl)cc1)c1ccc(Cl)cc1
inactive: [1] | [2] | [3] | [4] | [5]

CCC(C)N(C)C(=O)c1cc2ccccc2c(-c2ccccc2Cl)n1 (stereo not given)
active: [2] 15.7 µM | [3] 14 µM | [4] 14 µM | [8] 28.2 µM
not listed: [10]
inactive: all other assays above

CCCCCCCCCO
inactive: [1]

O=C(O)COC(=O)Cc1ccccc1Nc1c(Cl)cccc1Cl
not listed: [9]
inactive: all other assays above

CC(O)C1CCCCC1 (stereo not given)
inactive: [1] | [2] | [3] | [4] | [5]

CCN(CC)CCOc1ccc2c(c1)C(=O)c1cc(OCCN(CC)CC)ccc1-2
inactive: [1] | [5]
active: [2] 5.31 µM | [3] 2.66 µM | [4] 5.96 µM

CCCCCCCCCC=O
inactive: [1] | [2] | [3] | [4] | [5]

O=S1(=O)c2cccc3cccc(c23)N1CCCN1CCN(c2ccc(F)cc2)CC1
inactive: [1] | [5]
active: [2] 18.8 µM | [3] 23.7 µM | [4] 23.7 µM

CCCC[C@H]1CN(CC2CCOCC2)C(=O)OC12CCN(C1(C)CCN(C(=O)c3c(C)ncnc3C)CC1)CC2
inactive: [1] | [2] | [3] | [4] | [5]

O=C(C(=O)c1ccc(Br)cc1)c1ccc(Br)cc1
inactive: all assays above

CC(C)(C)c1ccc(OCC2CO2)cc1 (stereo not given)
inactive: [1] | [2] | [3] | [4] | [5]

NCCCOCCOCCOCCCN
active: [2] 5.45 µM | [3] 10.9 µM | [4] 7.7 µM
inactive: [1] | [5]

C=Cc1c(C)c2cc3[nH]c(cc4nc(cc5nc(cc1[nH]2)C(C)=C5CCC(=O)O)C(CCC(=O)O)=C4C)c(C)c3C=C
inactive: [1] | [2] | [3] | [4] | [5]

ClC(Cl)(Cl)c1ccc(C(Cl)(Cl)Cl)cc1
inactive: [1] | [2] | [3] | [4] | [5] | [9]

CCCCCCCCCCCCCCCBr
inactive: [1] | [2] | [3] | [4] | [5] | [9]

CC1CCc2cc(F)cc3c(=O)c(C(=O)O)cn1c23 (stereo not given)
inactive: [1] | [2] | [3] | [4] | [5] | [9]

FC(F)(F)C(F)(F)C(F)(F)C(F)(F)C(F)(F)C(F)(F)CCI
inactive: [1] | [2] | [3] | [4] | [5] | [9]

COc1ccc(OC)c(OC)c1
inactive: [1] | [2] | [3] | [4] | [5] | [9]

NCc1ccccc1
inactive: [1] | [2] | [3] | [4] | [5] | [9]

N#CCCNCCC#N
inactive: [1] | [2] | [3] | [4] | [5] | [9]

Nc1nc(CC(=O)O)cs1
inactive: [1] | [2] | [3] | [4] | [5] | [9]

Cc1ccc(C(C)c2ccc(C)c(C)c2)cc1C
inactive: [1] | [2] | [3] | [4] | [5] | [9]

O=C(/C=C/c1ccc(O)c(O)c1)O[C@@H]1C[C@](O)(C(=O)O)C[C@@H](O)[C@H]1O
inactive: [1] | [2] | [3] | [4] | [5] | [9]

CC(C)CC=O
inactive: [1] | [2] | [3] | [4] | [5] | [9]

COCCO
inactive: [1] | [2] | [3] | [4] | [5] | [9]

CCCCCCCCN(C)C
inactive: [1] | [2] | [3] | [4] | [5] | [9]

CC(C(=O)O)c1ccc(-c2ccccc2)c(F)c1 (stereo not given)
inactive: [1] | [2] | [3] | [4] | [5] | [9]

CCN(CC)C(C)=O
inactive: [1] | [2] | [3] | [4] | [5] | [9]

CCOC(=S)SSC(=S)OCC
inactive: [1] | [2] | [3] | [4] | [5] | [9]

Nc1nc(N)c(-c2ccccc2)s1
inactive: [1] | [2] | [3] | [4] | [5] | [9]

CN1CCC(=C2c3ccccc3CCc3sccc32)CC1
active: [2] 6.68 µM | [3] 15 µM | [4] 11.9 µM
inactive: [1] | [5] | [9]

Cc1ccc2c(ccc3ccccc32)c1
inactive: [1] | [2] | [3] | [4] | [5] | [9]

CC(C)=CCCC(C)CC=O (stereo not given)
inactive: [1] | [2] | [3] | [4] | [5] | [9]
